PubChem BioAssay (EPA / NIEHS)
Results filed as inconclusive are left out. Activity calls are given as the source filed them. Rule for the calls, unless noted: active = hit-call score of the fitted dose curve at least 0.9, where 1 is the maximum; inconclusive = response in the unintended direction; inactive = score below 0.9.

Key:
[1] = biological target: Oxysterols receptor LXR-beta (Homo sapiens) (UniProt P55055); assay: ATG_LXRb_TRANS: Attagene TRANS-FACTORIAL HepG2 Assay for human Liver X Receptor beta (LXRb) (AID 2282981); details: HepG2 Attagene TRANS GAL4-LXRb reporter, mRNA
Outline: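 Measures induction of a Gal4-driven reporter transcript in HepG2 cells expressing an exogenous LXRb-Gal4 fusion. Cells are exposed to compound for 24 h before RNA isolation and RT-PCR with capillary electrophoresis detection.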

[2] = biological target: Hepatocyte nuclear factor 4-alpha (Homo sapiens) (UniProt P41235); assay: ATG_HNF4a_TRANS: Attagene TRANS-FACTORIAL HepG2 Assay for human Hepatocyte Nuclear Factor 4 alpha (HNF4a) (AID 2282982); details: HepG2 HNF4a transactivation reporter, mRNA readout
Outline: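 In this trans-factorial format, a chimeric HNF4a-GAL4 fusion drives a GAL4-UAS reporter in transfected HepG2 liver cells. After 24 h treatment, reporter mRNA induction is measured by RT-PCR with capillary electrophoresis, relative to DMSO.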

[3] = ATG_M_32_TRANS: Attagene TRANS-FACTORIAL HepG2 Assay for M32 Transcription Factor (Internal Marker) (AID 2282984); details: HepG2 Attagene TRANS M32 internal marker reporter;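 note: transcript level of a background control reporter unit measured by RT-PCR and capillary electrophoresis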
Outline: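 After 24 h dosing of transfected HepG2 cells, total RNA was reverse-transcribed, reporter sequences PCR-amplified, 6-FAM labelled by primer extension and HpaI-digested before capillary electrophoresis. Signal increase over DMSO was fitted.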

[4] = biological target: Nuclear receptor subfamily 4 group A member 2 (Homo sapiens) (UniProt P43354); assay: ATG_NURR1_TRANS: Attagene TRANS-FACTORIAL HepG2 Assay for human Nuclear Receptor Related Protein 1 (NURR1) (AID 2282985); details: HepG2 Attagene TRANS reporter, mRNA readout
Outline: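 Chimeric NR-Gal4 fusion activity measured in HepG2 after 24 h treatment. Reporter transcripts detected by RT-PCR and capillary electrophoresis fluorescence; positive-direction curve fitting against DMSO.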

[5] = biological target: Nuclear respiratory factor 1 (Homo sapiens) (UniProt Q16656); assay: ATG_NRF1_CIS: Attagene CIS-FACTORIAL HepG2 Assay for human Nuclear Respiratory Factor 1 (NRF1) Orphan Gene (AID 2282987; active = hit-call score of the fitted dose curve at least 0.9, where 1 is the maximum; inactive = score below 0.9); details: HepG2 NRF1 cis-element reporter, Attagene multiplex; actives raise or lower the signal
Outline: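 Using DMSO as baseline, gain- or loss-of-signal was fitted for reporter mRNA levels in HepG2 cells transiently transfected with cis-regulated reporter units. Samples were taken 24 h after dosing and read by RT-PCR with capillary electrophoresis.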

[6] = biological target: Transcriptional activator Myb (Homo sapiens) (UniProt P10242); assay: ATG_Myb_CIS: Attagene CIS-FACTORIAL HepG2 Assay for human Myeloblastosis (Myb) Proto-Oncogene Transcription Factor (AID 2282986; active = hit-call score of the fitted dose curve at least 0.9, where 1 is the maximum; inactive = score below 0.9); details: HepG2 Attagene CIS-FACTORIAL Myb reporter transcription; actives raise or lower the signal
Outline: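 In this HepG2 transient-transfection format, cis-regulated reporter mRNA is quantified 24 h post-dosing by RT-PCR with capillary electrophoresis, fitted bidirectionally to DMSO baseline.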

[7] = ATG_M_06_TRANS: Attagene TRANS-FACTORIAL HepG2 Assay for M06 Transcription Factor (Internal Marker) (AID 2282983); details: HepG2 Attagene TRANS M06 internal marker reporter
Outline: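 mRNA levels of a reporter transcript, quantified as FAM fluorescence on capillary electrophoresis, served as readout. HepG2 cells expressing exogenous GAL4-chimera reporter constructs were exposed for 24 h. Gain of signal over DMSO was evaluated.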

[8] = biological target: Oxysterols receptor LXR-alpha (Homo sapiens) (UniProt Q13133); assay: ATG_LXRa_TRANS: Attagene TRANS-FACTORIAL HepG2 Assay for human Liver X Receptor alpha (LXRa) (AID 2282980); details: HepG2 Attagene TRANS reporter, LXRa transactivation
Outline: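 HepG2 cells transiently transfected with GAL4-UAS reporter units for chimeric NR-Gal4 proteins, exposed to chemicals for 24 h. Reporter mRNA quantified by RT-PCR and capillary electrophoresis; gain of signal fitted relative to DMSO.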

Transcriptional activator Myb (Homo sapiens), sequence (P10242 whole entry, looked up): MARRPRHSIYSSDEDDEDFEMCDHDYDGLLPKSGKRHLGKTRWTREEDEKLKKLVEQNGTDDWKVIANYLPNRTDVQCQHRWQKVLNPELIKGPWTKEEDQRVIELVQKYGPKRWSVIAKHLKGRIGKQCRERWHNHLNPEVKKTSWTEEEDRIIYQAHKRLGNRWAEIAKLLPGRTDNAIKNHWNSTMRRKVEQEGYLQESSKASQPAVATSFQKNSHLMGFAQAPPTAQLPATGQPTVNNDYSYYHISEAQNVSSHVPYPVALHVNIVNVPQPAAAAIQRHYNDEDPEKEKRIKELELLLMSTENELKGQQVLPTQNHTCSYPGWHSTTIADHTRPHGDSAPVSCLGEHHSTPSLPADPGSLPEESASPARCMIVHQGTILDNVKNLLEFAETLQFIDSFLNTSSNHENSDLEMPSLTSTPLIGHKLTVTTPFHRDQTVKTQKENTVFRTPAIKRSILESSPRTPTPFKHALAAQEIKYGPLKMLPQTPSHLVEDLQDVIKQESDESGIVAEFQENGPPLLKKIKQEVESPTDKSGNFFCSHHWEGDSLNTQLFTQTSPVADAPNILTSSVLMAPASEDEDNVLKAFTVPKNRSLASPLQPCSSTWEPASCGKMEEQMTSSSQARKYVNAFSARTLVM
Nuclear respiratory factor 1 (Homo sapiens), sequence (Q16656 whole entry, looked up): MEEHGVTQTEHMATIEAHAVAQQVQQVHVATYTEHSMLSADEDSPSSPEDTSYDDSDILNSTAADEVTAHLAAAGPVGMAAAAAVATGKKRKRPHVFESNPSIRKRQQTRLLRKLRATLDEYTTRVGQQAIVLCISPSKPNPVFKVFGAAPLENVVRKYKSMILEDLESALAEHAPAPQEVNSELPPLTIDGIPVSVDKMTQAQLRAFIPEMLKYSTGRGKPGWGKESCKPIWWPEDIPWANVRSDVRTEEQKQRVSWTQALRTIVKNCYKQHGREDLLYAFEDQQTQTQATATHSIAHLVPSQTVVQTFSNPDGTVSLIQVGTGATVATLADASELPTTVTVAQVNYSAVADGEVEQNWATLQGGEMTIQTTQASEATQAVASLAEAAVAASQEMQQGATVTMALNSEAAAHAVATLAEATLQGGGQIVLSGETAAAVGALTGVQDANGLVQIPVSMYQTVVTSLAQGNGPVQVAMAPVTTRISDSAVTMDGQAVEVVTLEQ
Nuclear receptor subfamily 4 group A member 2 (Homo sapiens), sequence (P43354 whole entry, looked up, the tested form may be a part): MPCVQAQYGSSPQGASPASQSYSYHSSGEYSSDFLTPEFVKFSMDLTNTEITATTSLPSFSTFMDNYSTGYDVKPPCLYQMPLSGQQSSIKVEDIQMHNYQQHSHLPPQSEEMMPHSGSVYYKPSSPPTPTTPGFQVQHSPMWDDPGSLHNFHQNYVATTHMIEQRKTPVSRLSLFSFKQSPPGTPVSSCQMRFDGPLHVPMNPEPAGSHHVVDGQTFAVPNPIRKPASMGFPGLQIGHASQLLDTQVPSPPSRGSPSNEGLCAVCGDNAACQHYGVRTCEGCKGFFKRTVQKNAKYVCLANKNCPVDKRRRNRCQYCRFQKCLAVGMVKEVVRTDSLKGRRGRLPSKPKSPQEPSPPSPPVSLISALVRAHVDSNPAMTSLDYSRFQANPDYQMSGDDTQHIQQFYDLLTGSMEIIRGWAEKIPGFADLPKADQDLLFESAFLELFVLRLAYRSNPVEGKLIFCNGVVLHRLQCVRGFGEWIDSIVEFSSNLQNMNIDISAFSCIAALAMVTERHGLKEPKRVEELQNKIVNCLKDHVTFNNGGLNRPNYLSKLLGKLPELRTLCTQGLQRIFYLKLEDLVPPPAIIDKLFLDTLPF
Hepatocyte nuclear factor 4-alpha (Homo sapiens), sequence (P41235 whole entry, looked up, the tested form may be a part): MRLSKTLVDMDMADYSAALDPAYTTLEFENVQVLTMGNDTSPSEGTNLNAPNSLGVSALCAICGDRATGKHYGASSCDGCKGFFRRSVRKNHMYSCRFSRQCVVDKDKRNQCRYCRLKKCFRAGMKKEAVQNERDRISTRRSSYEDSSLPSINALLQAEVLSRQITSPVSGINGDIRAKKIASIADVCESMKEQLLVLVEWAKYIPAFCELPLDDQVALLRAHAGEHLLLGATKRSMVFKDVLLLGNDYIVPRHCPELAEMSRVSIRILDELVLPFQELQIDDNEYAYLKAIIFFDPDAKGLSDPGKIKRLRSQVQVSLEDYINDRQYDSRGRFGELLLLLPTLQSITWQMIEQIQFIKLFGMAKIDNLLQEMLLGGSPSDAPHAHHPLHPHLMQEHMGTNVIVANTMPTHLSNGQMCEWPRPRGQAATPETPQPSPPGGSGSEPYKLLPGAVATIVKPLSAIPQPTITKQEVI
Oxysterols receptor LXR-beta (Homo sapiens), sequence (P55055 whole entry, looked up, the tested form may be a part): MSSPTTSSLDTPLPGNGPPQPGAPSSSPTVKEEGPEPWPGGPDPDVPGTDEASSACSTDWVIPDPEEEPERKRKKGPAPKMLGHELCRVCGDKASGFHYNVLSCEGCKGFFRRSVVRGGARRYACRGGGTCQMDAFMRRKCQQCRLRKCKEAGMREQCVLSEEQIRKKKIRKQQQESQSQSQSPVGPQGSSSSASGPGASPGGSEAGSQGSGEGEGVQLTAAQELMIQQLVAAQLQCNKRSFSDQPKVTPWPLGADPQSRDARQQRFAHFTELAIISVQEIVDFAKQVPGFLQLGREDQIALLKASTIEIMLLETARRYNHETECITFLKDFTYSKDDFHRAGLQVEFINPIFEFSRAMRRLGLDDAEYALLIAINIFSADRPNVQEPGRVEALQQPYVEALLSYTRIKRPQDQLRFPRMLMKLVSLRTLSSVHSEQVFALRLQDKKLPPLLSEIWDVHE
Oxysterols receptor LXR-alpha (Homo sapiens), sequence (Q13133 whole entry, looked up, the tested form may be a part): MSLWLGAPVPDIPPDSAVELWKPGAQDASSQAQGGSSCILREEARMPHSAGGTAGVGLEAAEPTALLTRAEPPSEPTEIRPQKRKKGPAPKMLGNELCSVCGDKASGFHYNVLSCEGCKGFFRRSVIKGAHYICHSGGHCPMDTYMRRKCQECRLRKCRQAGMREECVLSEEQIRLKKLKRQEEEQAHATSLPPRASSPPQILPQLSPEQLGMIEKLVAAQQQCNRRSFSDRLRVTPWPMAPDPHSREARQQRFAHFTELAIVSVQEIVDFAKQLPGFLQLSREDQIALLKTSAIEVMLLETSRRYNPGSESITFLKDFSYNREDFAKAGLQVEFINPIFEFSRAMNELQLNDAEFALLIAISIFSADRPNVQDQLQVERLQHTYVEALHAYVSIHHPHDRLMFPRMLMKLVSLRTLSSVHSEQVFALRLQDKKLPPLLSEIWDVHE

| Compound | outcome [1] | outcome [2] | outcome [3] | outcome [4] | outcome [5] | outcome [6] | outcome [7] | outcome [8] | AC50 [5] |
| --- | --- | --- | --- | --- | --- | --- | --- | --- | --- |
| CCC(=O)OCCC(C)CCC=C(C)C (centres undefined) | inactive | inactive | inactive | inactive | inactive |  |  |  |  |
| COc1ccc(O)cc1 | inactive |  | inactive | inactive | inactive | inactive |  |  |  |
| NCCCCCCN | inactive | inactive |  |  | inactive | inactive |  |  |  |
| O=C(O)CN(CCN(CC(=O)O)CC(=O)O)CCN(CC(=O)O)CC(=O)O | inactive | inactive | inactive | inactive | inactive | inactive | inactive |  |  |
| CCN(CC)CCOC(=O)c1ccc(N)cc1 |  |  | inactive |  | inactive | inactive |  | inactive |  |
| c1cc(C(c2ccc(OCC3CO3)cc2)c2ccc(OCC3CO3)cc2)ccc1OCC1CO1 (centres undefined) | inactive | inactive | inactive | inactive |  | inactive | inactive |  | 24 µM (active) |
| C=C(C)C(=O)NCCCN(C)C | inactive | inactive |  |  | inactive | inactive |  |  |  |
| Clc1cccc(Cl)n1 | inactive | inactive | inactive |  | inactive | inactive |  |  |  |
| CC(C)C1CCC(O)CC1 (centres undefined) | inactive |  | inactive | inactive | inactive | inactive | inactive |  |  |
| CCOC(=O)c1ccccc1OC | inactive |  | inactive |  | inactive |  | inactive |  |  |
| CCCCCC(CO)CCC (centres undefined) | inactive |  |  |  | inactive | inactive | inactive |  |  |
| CCC(C(=O)NC(N)=O)c1ccccc1 (centres undefined) | inactive |  |  |  | inactive | inactive | inactive |  |  |
| CC1CCC2CC1C2(C)C (centres undefined) | inactive | inactive |  |  | inactive |  |  |  |  |
| Cc1ccc2ccccc2n1 | inactive |  | inactive |  | inactive | inactive |  |  |  |
| CCCCCCCCC | inactive | inactive |  |  | inactive | inactive |  |  |  |
| CC(C)=CCO | inactive | inactive | inactive |  | inactive | inactive |  |  |  |
| Cc1ccc(S)cc1 | inactive | inactive | inactive |  | inactive | inactive | inactive |  |  |

| Compound | outcome [1] | outcome [2] | outcome [3] | outcome [4] | outcome [5] | outcome [6] | outcome [7] | outcome [8] | AC50 [5] |
| --- | --- | --- | --- | --- | --- | --- | --- | --- | --- |
| CCCCCCCCCCCCCCCC(=O)OC[C@H](O)[C@H]1OC(=O)C(O)=C1O | inactive | inactive |  | inactive | inactive |  | inactive |  |  |
| C=CC(C)(CCC=C(C)C)OC=O (centres undefined) | inactive | inactive |  |  | inactive | inactive | inactive |  |  |
| CC(C)=CCCC(C)=CCCC(C)=CCO | inactive |  | inactive | inactive | inactive | inactive |  |  |  |
| O=C1C(c2[nH]c3ccc(S(=O)(=O)O)cc3c2O)=Nc2ccc(S(=O)(=O)O)cc21 | inactive |  | inactive | inactive | inactive | inactive | inactive |  |  |
| Cc1ccc(C(=O)O)o1 | inactive | inactive |  |  | inactive | inactive | inactive |  |  |
| COC(C(=O)O)c1ccccc1 (centres undefined) |  | inactive |  |  | inactive | inactive | inactive |  |  |
| CCCCCCCCCCC(CO)CCCCCCCC (centres undefined) |  |  | inactive | inactive | inactive | inactive |  |  |  |
| CC[C@]12CCCN3CCc4c(n(c5ccccc45)[C@@](O)(C(=O)OC)C1)[C@@H]32 |  | inactive | inactive |  | inactive | inactive | inactive |  |  |
| CCCCCNCCCCC |  | inactive |  |  | inactive | inactive | inactive |  |  |
| CC(C)=CCC[C@](C)(O)[C@@H]1CC=C(C)CC1 |  |  |  | inactive | inactive | inactive |  |  |  |
| CC1(CO)CN(c2ccccc2)NC1=O (centres undefined) |  |  | inactive |  | inactive |  | inactive |  |  |
| O=C1CCc2ccccc2O1 |  | inactive |  | inactive | inactive | inactive | inactive |  |  |
| Nc1ccc(S(N)(=O)=O)cc1 |  |  |  | inactive | inactive | inactive | inactive |  |  |
| Clc1nc(C(Cl)(Cl)Cl)c(Cl)c(Cl)c1Cl |  | inactive | inactive | inactive | inactive | inactive | inactive |  |  |
| Nc1nc2ccc([N+](=O)[O-])cc2s1 |  | inactive | inactive | inactive | inactive | inactive | inactive |  |  |
| CC(=O)C(=O)O |  | inactive |  |  | inactive | inactive | inactive |  |  |
| CCCCCCCCCCCCCCCC(=O)O |  |  |  | inactive | inactive | inactive | inactive |  |  |
